Measured values from the supplement of paper PMC3334620.
The full ranking holds about 33,000 sequences; the median of “E-score (-0.5 to 0.5)” is about -0.036, and the highest 2% start at about 0.37. Shown is part of a subset that was picked to be rich in the highest values.

Each sequence was assayed against T1, Yer064c (UniProt P40041) (assay: PBM E-score (8-mer binding enrichment) (E-score (-0.5 to 0.5)); higher = stronger / more preferred TF binding). Conditions: protein concentration: 200 nM; construct: GST-full length.
T1 sequence: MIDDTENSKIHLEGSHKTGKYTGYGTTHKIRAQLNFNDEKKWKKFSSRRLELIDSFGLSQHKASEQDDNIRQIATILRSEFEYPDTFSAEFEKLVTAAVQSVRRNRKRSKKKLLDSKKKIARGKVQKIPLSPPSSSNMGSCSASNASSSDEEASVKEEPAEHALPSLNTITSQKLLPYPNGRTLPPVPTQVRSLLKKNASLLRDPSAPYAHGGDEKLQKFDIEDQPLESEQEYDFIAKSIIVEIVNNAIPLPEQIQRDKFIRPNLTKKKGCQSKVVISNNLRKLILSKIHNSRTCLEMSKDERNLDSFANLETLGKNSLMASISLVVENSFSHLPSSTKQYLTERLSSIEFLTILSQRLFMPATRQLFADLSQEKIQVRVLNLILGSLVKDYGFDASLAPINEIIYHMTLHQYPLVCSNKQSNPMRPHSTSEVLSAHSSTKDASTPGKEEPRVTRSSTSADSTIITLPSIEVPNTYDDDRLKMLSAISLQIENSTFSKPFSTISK
Method in brief: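 Universal all-10-mer Agilent arrays, double-stranded by primer extension on fresh or once-stripped slides, were probed with about 100-200 nM GST-tagged yeast transcription factors made by PURExpress. Fluorescent anti-GST detected bound protein, and masliner normalised the scans. E-scores from the Universal PBM Analysis Suite were given to each ungapped eight-base word pooled with its reverse complement.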

Going from CTCAAGGC to ATCCACTC, the “PBM E-score” value falls from 0.104 to -0.0532.

First: TCCAACCA
Second: CATCGGCC
The “PBM E-score” value of the first is lower: -0.132 for the first, -0.0369 for the second.

First: ACTGGGAC
Second: CGAGTCTA
The “PBM E-score” value of the first is lower: 0.0246 for the first, 0.132 for the second.

Compared with GGAGTCTA, GGAGTCAA is higher in “PBM E-score” value: 0.172 for the first, 0.431 for the second.

Going from TGAGTCCA to AGAGTACA, the “PBM E-score” value falls from 0.397 to 0.171.

Going from GGAGTACA to GGAGTCGA, the “PBM E-score” value rises from 0.129 to 0.212.

First: CGAGTCCA
Second: GGAGTCCA
The “PBM E-score” value of the first is lower: 0.0419 for the first, 0.243 for the second.

First: TGAGTACA
Second: CGAGTCAA
The “PBM E-score” value of the first is lower: 0.376 for the first, 0.444 for the second.

Compared with CAAGTCAA, CAAAGCCG is lower in “PBM E-score” value: 0.196 for the first, -0.176 for the second.

Compared with ACCTGCGG, CAGGCGGC is higher in “PBM E-score” value: -0.208 for the first, 0.0353 for the second.

Compared with TGGCGCAA, CGCTGGTA is higher in “PBM E-score” value: -0.15 for the first, -0.0555 for the second.

Going from CACTACCC to CACTACCA, the “PBM E-score” value falls from 0.00286 to -0.0175.

Compared with GACTACCA, TACTACCA is lower in “PBM E-score” value: 0.413 for the first, 0.00773 for the second.

Going from AACTACCC to GACTACCC, the “PBM E-score” value rises from -0.158 to 0.42.

Compared with ACAAAACT, CAGGACCC is lower in “PBM E-score” value: -0.0935 for the first, -0.208 for the second.

Compared with GAGAACGA, CCTTAGTC is higher in “PBM E-score” value: -0.0613 for the first, 0.41 for the second.

Going from ACTTAGTA to ACTTAGTG, the “PBM E-score” value rises from 0.162 to 0.198.

Compared with CCTTAGTA, ACTTAGTC is higher in “PBM E-score” value: -0.0218 for the first, 0.435 for the second.

Going from CCTTAGAC to GTCCATAA, the “PBM E-score” value falls from 0.063 to -0.161.

First: CCCGGCGG
Second: ATCCTGGG
The “PBM E-score” value of the first is lower: -0.182 for the first, -0.0196 for the second.

Compared with CGTCAAGA, GGTCAAGA is higher in “PBM E-score” value: -0.229 for the first, -0.0401 for the second.

Compared with AGTCAAGA, AGTCAAGC is lower in “PBM E-score” value: 0.414 for the first, 0.358 for the second.

First: AGTCAAGG
Second: ACTCAAGG
The “PBM E-score” value of the first is higher: 0.392 for the first, 0.29 for the second.

First: CCTTCGTA
Second: AGCGCTGA
The “PBM E-score” value of the first is lower: -0.15 for the first, 0.0781 for the second.

Compared with CTATCGGC, ACTCACAA is higher in “PBM E-score” value: -0.0556 for the first, 0.395 for the second.

Going from CCTCACGA to ACTCACGA, the “PBM E-score” value rises from -0.0431 to 0.388.

Going from ACTCACGC to CCTCACAA, the “PBM E-score” value falls from 0.357 to 0.038.

Going from ACTCACAG to ACGCACGG, the “PBM E-score” value falls from 0.353 to -0.192.

Compared with ACACACGG, ACTCACGG is higher in “PBM E-score” value: 0.0742 for the first, 0.376 for the second.

Going from ATCTCAGA to ACCCCTAA, the “PBM E-score” value rises from -0.113 to -0.0884.

Going from AAGATTTC to AATCTGAC, the “PBM E-score” value rises from 0.0103 to 0.23.

Compared with GGACGTAC, ACAGCCTC is lower in “PBM E-score” value: -0.0832 for the first, -0.308 for the second.

First: CAATCACC
Second: TAATCACA
The “PBM E-score” value of the first is lower: 0.343 for the first, 0.419 for the second.

Going from GAATCACA to AAATCACG, the “PBM E-score” value falls from 0.439 to 0.264.

Compared with CAATCACA, AAATCACA is lower in “PBM E-score” value: 0.346 for the first, 0.219 for the second.

Going from CAATCACG to AAATCACC, the “PBM E-score” value rises from 0.296 to 0.328.

First: GAATCACC
Second: AAACACAC
The “PBM E-score” value of the first is higher: 0.456 for the first, 0.0803 for the second.

First: AGACAGCC
Second: AAAGTCCC
The “PBM E-score” value of the first is higher: -0.181 for the first, -0.235 for the second.

First: GGACTCGA
Second: GGCAGTAA
The “PBM E-score” value of the first is higher: 0.118 for the first, 0.0188 for the second.

First: ACCAGTCC
Second: CGCAGTCA
The “PBM E-score” value of the first is lower: -0.0297 for the first, 0.422 for the second.

Compared with CGCAGTCC, ACCAGTCT is lower in “PBM E-score” value: 0.134 for the first, 0.0632 for the second.

First: AGCAGTCA
Second: GGCAGTCA
The “PBM E-score” value of the first is lower: 0.412 for the first, 0.445 for the second.

Going from GGCAGTGA to ACCAGTCA, the “PBM E-score” value rises from 0.0347 to 0.369.

Compared with CCCAGTCA, AGCAGTCG is lower in “PBM E-score” value: 0.316 for the first, 0.065 for the second.

Going from AGCAGTCC to AAACGGTA, the “PBM E-score” value rises from -0.0176 to 0.0163.

Compared with GTTATGGA, CGCCCGAC is higher in “PBM E-score” value: -0.119 for the first, -0.0703 for the second.

First: ATATCGGC
Second: GATCGTAA
The “PBM E-score” value of the first is lower: -0.169 for the first, -0.068 for the second.

First: AATACCAC
Second: GGCACTTA
The “PBM E-score” value of the first is higher: -0.172 for the first, -0.212 for the second.

Going from CTATCCGC to ATGGAGTC, the “PBM E-score” value rises from 0.00533 to 0.398.

Going from CTGGAGAC to ATGGAGTG, the “PBM E-score” value falls from -0.0698 to -0.143.

First: CTGGAGTA
Second: CTGGAGTC
The “PBM E-score” value of the first is lower: 0.0648 for the first, 0.39 for the second.

Going from ATGGAGTA to TAGGGCGA, the “PBM E-score” value falls from 0.182 to 0.0759.

Going from AAAGCTTA to AGTTAGCC, the “PBM E-score” value rises from -0.0514 to 0.127.

First: ATCGCACG
Second: TAGTCGGA
The “PBM E-score” value of the first is lower: -0.0772 for the first, 0.288 for the second.

First: CAGTCGGA
Second: GAGTCGGC
The “PBM E-score” value of the first is lower: 0.118 for the first, 0.412 for the second.
